In PubChem BioAssay:
Inconclusive results are not listed. Active and inactive are the calls of the source.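 Rule for the calls, unless noted: active = viability at or below 10% of carrier control in both of two separate runs; inconclusive = viability at or below 10% in only one of the two runs; inactive = the rest.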

Experiments:
[1] = reducers of endogenous Her2 protein level, primary screen, SKBR3 breast tumor cells, AlphaScreen, ATP viability (AID 461;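 active = Her2 level under about 52% in both replicate screens, with viability over 70% of control, limit read from the data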;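 for Her2 level: lower value means less Her2 protein in the cells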;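 for viability: percent of carrier control wells set as 100% viability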); conditions: 18-24 h, measured here: SKBR3 viability, ATP luminescence, at 10 µM
[2] = target: Receptor tyrosine-protein kinase erbB-2 (Homo sapiens) (UniProt P04626); test: as above; conditions: 18-24 h, at 10 µM, stronger effect = lower value
[3] = SK-BR-3 cell growth inhibitors, pilot screen, 24 h, human (AID 572); conditions: SK-BR-3 viability, CellTiter-Glo luminescence, at 10 µM, stronger effect = lower value;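 note: compound exposure lasted between 18 and 24 h rather than exactly 24 h; 100% = carrier-treated control wells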
[4] = HUVEC growth inhibition – cell-based, human, primary screen (AID 575;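 active = viability at or below 30% in both replicate assays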;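 note: 100% = median of untreated cell wells with 0.1% DMSO on each plate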); conditions: HUVEC proliferation, CellTiter-Glo luminescence, 72 h; at 10 µM; stronger effect = lower value
[5] = growth inhibitors of H69AR lung tumor, primary screen, human, duplicate replicates (AID 580;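 active = viability at or under a set limit in both replicates, limit being median viability minus 3 SD, cut at about 48% in these data, passing the limit was not always enough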;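 note: 100% = mean luminescence of untreated wells and 0% = no signal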); conditions: H69AR lung tumor cells viability, ATP luminescence, 72 h; at 10 µM; stronger effect = lower value
[6] = reversal of MRP1-mediated doxorubicin resistance, pilot screen, H69AR cells, doxorubicin co-treatment (AID 601;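 active = viability loss from added drug above about 55%, and viability with drug at most 40%, in both replicates, limit read from the data, passing the limit was not always enough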); conditions: CellTiter-Glo, 72 h, at 10 µM; for differential viability (reversal): stronger effect = higher value
[7] = 384-well plate pilot, post-Golgi transport modulator project, inhibition of yeast transport mutant growth (AID 636; in the data active = inhibition above about 31%); conditions: absorbance 615 nm, about 18 h, stronger effect = higher value
[8] = growth suppression of yeast trafficking mutant, preliminary HTS, modulators of trafficking downstream of Golgi apparatus project, 1536-format plate, OD 615 nm (AID 637; in the data active = inhibition above about 30%); conditions: yeast transport mutant growth, absorbance 615 nm, 18 h; stronger effect = higher value
[9] = OD615 S. cerevisiae growth inhibition, permissive medium, pilot counter-assay, permissive growth control for S. cerevisiae lifespan shortening project (AID 705;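 active = growth inhibition above 25% in both replicates, a cutoff set 3 SD above the mean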); conditions: OD615, 24 h, at 10 µM, stronger effect = higher value
[10] = Restrictive medium S. cerevisiae growth inhibition, OD615, pilot screen of yeast lifespan reduction project, restrictive growth control (AID 706;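 active = growth inhibition above a set limit, 3 SD over mean compound inhibition, in both replicates, cut at about 43% in these data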;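 note: modified DeaD lifespan yeast strain shifted to restrictive glucose medium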); conditions: OD615, 48 h, at 10 µM, stronger effect = higher value
[11] = viability gain of MRP-1-high H69AR cells under doxorubicin, pilot screen, MRP-1 activator project, CellTiter-Glo, duplicate (AID 807;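 active = viability increase at or above a cutoff of the median across tested compounds plus 3 SD, cut at about 8.5% in these data, passing the limit was not always enough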;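 note: compound pretreatment 18-22 h then 72 h combined with doxorubicin; 0% = doxorubicin alone and 100% = vehicle without doxorubicin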); conditions: H69AR viability with doxorubicin, CellTiter-Glo luminescence; at 10 µM; stronger effect = higher value
[12] = growth suppression of beta-catenin knockout HCT116, pilot screen, human colon tumor cells (AID 823;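 active = cell viability at or below a set limit in both duplicate runs, the limit being the all-compound median minus 4 SD, cut at about 23% in these data, passing the limit was not always enough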;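 note: 0% = wells killed by 20 µM Hyamine and 100% = untreated DMSO cell wells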); conditions: CellTiter-Glo, 60 h, at 10 µM, stronger effect = lower value
[13] = growth suppression of PTEN-deleted HCT116, pilot screen, cell-based, HCT116 clonal line, CellTiter-Glo (AID 824;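 active = viability at or below 27.92% in each of two runs, the all-compound median minus 4 SD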;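 note: 0% = 20 µM Hyamine control and 100% = vehicle cell control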); conditions: 60 h, at 10 µM, stronger effect = lower value
[14] = inhibitors of the yeast RAM network, pilot screen, dse1pr::URA3 reporter, 5-FOA selection (AID 869;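 active = inhibition over a set limit, the all-compound mean plus 3 SD, in both replicate runs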;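 note: 0% = DMSO wells with no growth and 100% = 10 µM 1-NA-PP1 with full growth; RAM network block rescues cells from 5-FOA so hits raise OD615 growth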); conditions: S. cerevisiae dse1pr::URA3 5-FOA growth, OD615, 2 d; at 10 µM; stronger effect = higher value; strain carries analog-sensitive mutant Cbk1 kinase
[15] = H69AR cells + 2 uM doxorubicin, measured here: viability with 2 uM doxorubicin, stronger effect = lower value
[16] = H69AR cells, compound alone cytotoxicity

Receptor tyrosine-protein kinase erbB-2 (Homo sapiens), sequence (P04626 whole entry, looked up): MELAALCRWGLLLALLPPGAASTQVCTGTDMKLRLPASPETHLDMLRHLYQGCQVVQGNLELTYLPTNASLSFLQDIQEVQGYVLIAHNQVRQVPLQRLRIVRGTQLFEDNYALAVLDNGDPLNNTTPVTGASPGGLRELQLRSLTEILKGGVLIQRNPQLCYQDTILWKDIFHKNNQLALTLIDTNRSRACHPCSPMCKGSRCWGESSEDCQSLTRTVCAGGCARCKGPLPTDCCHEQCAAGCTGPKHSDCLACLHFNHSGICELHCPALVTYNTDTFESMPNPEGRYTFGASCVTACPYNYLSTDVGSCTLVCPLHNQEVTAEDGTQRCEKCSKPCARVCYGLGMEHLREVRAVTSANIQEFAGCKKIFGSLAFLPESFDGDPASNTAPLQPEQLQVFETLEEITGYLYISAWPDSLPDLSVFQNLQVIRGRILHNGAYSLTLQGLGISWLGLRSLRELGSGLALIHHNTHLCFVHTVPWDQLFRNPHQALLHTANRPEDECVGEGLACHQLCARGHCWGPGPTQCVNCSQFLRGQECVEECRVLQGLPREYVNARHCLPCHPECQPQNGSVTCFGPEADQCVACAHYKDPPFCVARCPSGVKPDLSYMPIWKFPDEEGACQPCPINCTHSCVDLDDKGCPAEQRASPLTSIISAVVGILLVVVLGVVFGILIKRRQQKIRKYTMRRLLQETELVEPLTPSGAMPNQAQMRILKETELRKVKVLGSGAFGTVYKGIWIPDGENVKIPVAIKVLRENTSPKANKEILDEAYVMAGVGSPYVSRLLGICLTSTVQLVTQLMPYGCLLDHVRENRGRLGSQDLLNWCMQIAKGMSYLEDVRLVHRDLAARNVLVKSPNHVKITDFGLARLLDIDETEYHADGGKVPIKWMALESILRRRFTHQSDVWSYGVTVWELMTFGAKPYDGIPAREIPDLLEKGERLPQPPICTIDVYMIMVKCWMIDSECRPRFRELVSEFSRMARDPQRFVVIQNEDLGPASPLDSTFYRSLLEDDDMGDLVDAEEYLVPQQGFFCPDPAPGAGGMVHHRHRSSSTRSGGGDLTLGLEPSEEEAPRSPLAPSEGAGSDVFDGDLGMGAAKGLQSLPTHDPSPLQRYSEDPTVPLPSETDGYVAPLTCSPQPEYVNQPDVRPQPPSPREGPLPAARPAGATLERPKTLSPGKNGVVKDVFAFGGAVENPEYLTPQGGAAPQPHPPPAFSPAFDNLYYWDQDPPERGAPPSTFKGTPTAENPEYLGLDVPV

Structure (SMILES)	viability [1] [%]	Her2 level [2]	viability [3]	viability [4]	viability [5]	differential viability (reversal) ([6]; H69AR cells + 2 uM doxorubicin)	viability [6, 15] [%]	viability [6, 16] [%]	inhibition [7]	inhibition [8]	growth inhibition [9]	growth inhibition [10]	viability increase [11]	viability [12]	viability [13]	inhibition [14]
COc1ccc(N2C(=O)CC(N3CCCC4CCCCC43)C2=O)cc1 (centres undefined)	102	125% (inactive)	102% (inactive)	109% (inactive)	90.8% (inactive)	9.28% (inactive)	81.5	90.8	-4.03% (inactive)	-6.83% (inactive)	-3.32% (inactive)	3.25% (inactive)	-0.71% (inactive)	98.3% (inactive)	101% (inactive)	0.71% (inactive)
Cc1ccc(CCNC(=O)C2CCCN2S(=O)(=O)c2ccc3c(c2)CCC(=O)N3)cc1 (centres undefined)	87.5	93.5% (inactive)	87.5% (inactive)	91.8% (inactive)	101% (inactive)	4.97% (inactive)	96.2	101	-1.33% (inactive)	11.2% (inactive)	-8.07% (inactive)	-8.79% (inactive)	3.43% (inactive)	101% (inactive)	98.8% (inactive)	2% (inactive)
CC(=O)O[C@]1(C(C)=O)CC[C@H]2[C@@H]3C[C@H](C)C4=CC(=O)CC[C@]4(C)[C@H]3CC[C@@]21C	153	65% (inactive)	153% (inactive)	83.3% (inactive)	–	-5.03% (inactive)	6.83	1.8	–	–	–	–	–	–	–	–
N#Cc1c(NC(=O)COC(=O)C2CC3C=CC2C3)oc(-c2ccccc2)c1-c1ccccc1 (centres undefined)	106	80% (inactive)	106% (inactive)	78.1% (inactive)	44.6% (active)	-23.4% (inactive)	68.1	44.6	-0.26% (inactive)	-0.36% (inactive)	-17.5% (inactive)	-14.6% (inactive)	-5.47% (inactive)	92.3% (inactive)	–	3.41% (inactive)
CCOC(=O)C1CCCN(c2c(Nc3ccc(C)c(C)c3)c(=O)c2=O)C1 (centres undefined)	84	99% (inactive)	84% (inactive)	91.7% (inactive)	87.6% (inactive)	–	–	–	0% (inactive)	-4.43% (inactive)	–	–	–	–	–	–
CCCNC(=O)c1c(N)n(-c2cc(OC)cc(OC)c2)c2nc3ccccc3nc12	89	73.5% (inactive)	89% (inactive)	38.6% (inactive)	–	-9.04% (inactive)	66.7	57.6	-3.87% (inactive)	2.3% (inactive)	–	–	–	–	–	–
Cn1c(=O)n(Cc2ccccc2)c(=O)c2c1nc(NCC1CCCO1)n2Cc1ccccc1 (centres undefined)	81.5	103% (inactive)	81.5% (inactive)	74.4% (inactive)	73.3% (inactive)	–	–	–	0.79% (inactive)	-0.18% (inactive)	–	–	–	–	–	–
O=C(C1CCN(c2nnc(-n3cccc3)s2)CC1)N1CCN(Cc2ccc3c(c2)OCO3)CC1	78.5	80.5% (inactive)	78.5% (inactive)	105% (inactive)	82% (inactive)	-3.6% (inactive)	85.6	82	3.59% (inactive)	1.67% (inactive)	10.4% (inactive)	10.1% (inactive)	-0.09% (inactive)	59.1% (inactive)	64.8% (inactive)	2.78% (inactive)
CCc1nc(N)nc(N)c1-c1ccc(Cl)cc1	103	79% (inactive)	103% (inactive)	117% (inactive)	–	-59.9% (inactive)	95.8	35.9	–	–	–	–	–	–	–	–
CCOC(=O)c1sc(NC(=O)CSc2nnc(-c3ccco3)n2CC)c(C(=O)OCC)c1C	101	71% (inactive)	101% (inactive)	77.5% (inactive)	74.2% (inactive)	–	–	–	-0.66% (inactive)	-0.32% (inactive)	–	–	–	–	–	–
Cc1cccc(OCC(=O)N2CCC(c3ccccc3)C2)c1 (centres undefined)	104	112% (inactive)	104% (inactive)	98% (inactive)	92.8% (inactive)	1.84% (inactive)	90.9	92.8	-4.05% (inactive)	-1.83% (inactive)	-17.9% (inactive)	-6.05% (inactive)	-0.58% (inactive)	83% (inactive)	83.7% (inactive)	0.225% (inactive)
COc1ccc(OC)c(NC(=O)CCNS(=O)(=O)c2cccs2)c1	95	103% (inactive)	95% (inactive)	92.4% (inactive)	99.8% (inactive)	5.6% (inactive)	94.2	99.8	-3.6% (inactive)	23.3% (inactive)	-2.31% (inactive)	13.9% (inactive)	-2.82% (inactive)	–	96.1% (inactive)	2.21% (inactive)
Cc1ccc(Cn2nnc3c(=O)[nH]c(C4CCN(S(=O)(=O)c5ccc(F)cc5)CC4)nc32)cc1	90.5	106% (inactive)	90.5% (inactive)	76.4% (inactive)	86.2% (inactive)	–	–	–	-1.73% (inactive)	-5.16% (inactive)	–	–	–	–	–	–
O=c1[nH]c(=O)n([C@H]2C[C@H](O)[C@@H](CO)O2)cc1F	89	74% (inactive)	89% (inactive)	51.3% (inactive)	–	-40.6% (inactive)	57	16.4	–	–	–	–	–	–	–	–
CC[C@H]1OC(=O)C[C@@H](O)[C@H](C)[C@@H](O[C@@H]2O[C@H](C)C[C@H](N(C)C)[C@H]2O)[C@@H](CC=O)C[C@@H](C)C(=O)C=C[C@]2(C)O[C@H]2[C@@H]1C	162	19.5% (active)	162% (inactive)	53.5% (inactive)	–	-6.67% (inactive)	45.8	39.1	–	–	–	–	–	–	–	–
